Source: the supplement of paper PMC11732987, “Enantioselective OTUD7B fragment discovery through chemoproteomics screening and high-throughput optimisation” (Communications Chemistry, 2025)

How the values were obtained:
Assay in all cases: log2 ratio of Biotin-Ahx-Ub-VS probe labelling (fragment/DMSO); higher = less target engagement (more negative = stronger competition), active = hit call of the paper (q ≤ 0.05, log2 ratio ≤ -1)
Conditions in all cases: compound concentration: 200 uM; treatment time: 3 h
[1] = biological target: USP16 (UniProt Q9Y5T5)
Sequence of USP16 (Q9Y5T5 whole entry, looked up, the tested form may be a part): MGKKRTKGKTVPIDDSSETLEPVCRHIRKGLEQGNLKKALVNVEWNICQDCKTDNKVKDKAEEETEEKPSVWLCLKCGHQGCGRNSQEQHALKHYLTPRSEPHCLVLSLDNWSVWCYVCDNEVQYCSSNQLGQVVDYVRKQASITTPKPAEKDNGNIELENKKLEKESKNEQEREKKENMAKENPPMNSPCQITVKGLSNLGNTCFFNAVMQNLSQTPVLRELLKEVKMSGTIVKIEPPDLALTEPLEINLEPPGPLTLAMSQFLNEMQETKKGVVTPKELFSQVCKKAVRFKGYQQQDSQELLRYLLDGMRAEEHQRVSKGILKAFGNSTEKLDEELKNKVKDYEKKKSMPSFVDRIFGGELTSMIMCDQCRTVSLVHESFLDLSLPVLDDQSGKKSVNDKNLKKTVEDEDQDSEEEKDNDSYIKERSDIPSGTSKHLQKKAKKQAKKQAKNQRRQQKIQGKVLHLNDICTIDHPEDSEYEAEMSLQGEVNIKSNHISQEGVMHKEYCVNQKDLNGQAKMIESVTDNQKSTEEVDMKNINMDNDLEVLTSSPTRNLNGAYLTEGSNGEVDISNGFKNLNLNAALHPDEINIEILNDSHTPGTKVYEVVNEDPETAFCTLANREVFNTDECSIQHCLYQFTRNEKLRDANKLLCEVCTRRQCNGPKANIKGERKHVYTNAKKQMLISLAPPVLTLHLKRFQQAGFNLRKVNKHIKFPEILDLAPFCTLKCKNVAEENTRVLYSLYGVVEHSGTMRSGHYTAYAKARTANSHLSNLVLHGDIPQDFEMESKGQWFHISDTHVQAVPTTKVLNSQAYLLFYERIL
Method in brief: (§1)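 Labelled DUBs were enriched with NeutrAvidin, digested with LysC and trypsin, and run by diaPASEF LC-MS/MS. The labelling used Biotin-Ahx-Ub-VS at 0.5 µM final for 1 h on HEK293T lysate (495 µg per sample) previously treated in triplicate with fragment at 200 µM or vehicle for 3 h. Values are average log2 fragment/vehicle ratios by unpaired t-test on global-median-normalised Spectronaut quantities of proteins with ≥2 unique peptides.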

[2] = biological target: T1, USP19 (UniProt O94966)
T1 sequence (whole entry): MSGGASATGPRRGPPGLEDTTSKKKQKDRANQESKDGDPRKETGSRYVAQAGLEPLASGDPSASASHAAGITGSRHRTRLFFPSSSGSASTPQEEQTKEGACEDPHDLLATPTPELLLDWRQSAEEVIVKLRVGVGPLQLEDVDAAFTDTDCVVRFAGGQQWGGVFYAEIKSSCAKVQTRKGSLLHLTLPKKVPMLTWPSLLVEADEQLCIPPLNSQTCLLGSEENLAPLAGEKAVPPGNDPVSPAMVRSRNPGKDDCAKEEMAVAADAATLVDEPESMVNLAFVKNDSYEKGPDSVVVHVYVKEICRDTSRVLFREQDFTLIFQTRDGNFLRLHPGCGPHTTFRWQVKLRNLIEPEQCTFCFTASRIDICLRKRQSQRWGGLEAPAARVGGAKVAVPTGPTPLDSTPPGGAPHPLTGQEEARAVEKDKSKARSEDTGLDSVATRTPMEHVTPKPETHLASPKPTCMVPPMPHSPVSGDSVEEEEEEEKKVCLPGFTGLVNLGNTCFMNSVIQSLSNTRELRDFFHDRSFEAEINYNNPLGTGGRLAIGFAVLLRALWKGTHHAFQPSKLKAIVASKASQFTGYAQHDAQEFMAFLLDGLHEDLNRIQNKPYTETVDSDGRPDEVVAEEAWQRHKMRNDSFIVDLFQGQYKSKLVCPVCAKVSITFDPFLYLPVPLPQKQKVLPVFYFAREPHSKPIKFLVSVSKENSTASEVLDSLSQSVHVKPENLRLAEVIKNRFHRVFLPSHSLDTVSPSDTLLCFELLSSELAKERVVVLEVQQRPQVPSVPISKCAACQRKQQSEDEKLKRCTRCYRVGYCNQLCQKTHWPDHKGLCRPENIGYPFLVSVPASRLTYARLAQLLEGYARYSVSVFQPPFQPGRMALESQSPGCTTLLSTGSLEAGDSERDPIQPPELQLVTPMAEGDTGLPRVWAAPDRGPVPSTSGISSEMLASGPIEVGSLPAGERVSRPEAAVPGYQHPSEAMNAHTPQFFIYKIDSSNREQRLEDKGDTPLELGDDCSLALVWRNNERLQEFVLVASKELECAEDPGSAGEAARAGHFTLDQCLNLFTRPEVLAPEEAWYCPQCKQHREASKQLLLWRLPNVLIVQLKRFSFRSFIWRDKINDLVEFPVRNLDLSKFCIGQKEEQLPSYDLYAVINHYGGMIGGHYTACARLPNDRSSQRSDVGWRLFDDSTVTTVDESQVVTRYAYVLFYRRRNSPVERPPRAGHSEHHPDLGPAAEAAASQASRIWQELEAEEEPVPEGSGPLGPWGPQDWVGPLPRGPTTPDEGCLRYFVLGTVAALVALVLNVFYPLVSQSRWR
Method in brief: as §1

[3] = biological target: USP24 (UniProt Q9UPU5)
Sequence of USP24 (Q9UPU5 whole entry): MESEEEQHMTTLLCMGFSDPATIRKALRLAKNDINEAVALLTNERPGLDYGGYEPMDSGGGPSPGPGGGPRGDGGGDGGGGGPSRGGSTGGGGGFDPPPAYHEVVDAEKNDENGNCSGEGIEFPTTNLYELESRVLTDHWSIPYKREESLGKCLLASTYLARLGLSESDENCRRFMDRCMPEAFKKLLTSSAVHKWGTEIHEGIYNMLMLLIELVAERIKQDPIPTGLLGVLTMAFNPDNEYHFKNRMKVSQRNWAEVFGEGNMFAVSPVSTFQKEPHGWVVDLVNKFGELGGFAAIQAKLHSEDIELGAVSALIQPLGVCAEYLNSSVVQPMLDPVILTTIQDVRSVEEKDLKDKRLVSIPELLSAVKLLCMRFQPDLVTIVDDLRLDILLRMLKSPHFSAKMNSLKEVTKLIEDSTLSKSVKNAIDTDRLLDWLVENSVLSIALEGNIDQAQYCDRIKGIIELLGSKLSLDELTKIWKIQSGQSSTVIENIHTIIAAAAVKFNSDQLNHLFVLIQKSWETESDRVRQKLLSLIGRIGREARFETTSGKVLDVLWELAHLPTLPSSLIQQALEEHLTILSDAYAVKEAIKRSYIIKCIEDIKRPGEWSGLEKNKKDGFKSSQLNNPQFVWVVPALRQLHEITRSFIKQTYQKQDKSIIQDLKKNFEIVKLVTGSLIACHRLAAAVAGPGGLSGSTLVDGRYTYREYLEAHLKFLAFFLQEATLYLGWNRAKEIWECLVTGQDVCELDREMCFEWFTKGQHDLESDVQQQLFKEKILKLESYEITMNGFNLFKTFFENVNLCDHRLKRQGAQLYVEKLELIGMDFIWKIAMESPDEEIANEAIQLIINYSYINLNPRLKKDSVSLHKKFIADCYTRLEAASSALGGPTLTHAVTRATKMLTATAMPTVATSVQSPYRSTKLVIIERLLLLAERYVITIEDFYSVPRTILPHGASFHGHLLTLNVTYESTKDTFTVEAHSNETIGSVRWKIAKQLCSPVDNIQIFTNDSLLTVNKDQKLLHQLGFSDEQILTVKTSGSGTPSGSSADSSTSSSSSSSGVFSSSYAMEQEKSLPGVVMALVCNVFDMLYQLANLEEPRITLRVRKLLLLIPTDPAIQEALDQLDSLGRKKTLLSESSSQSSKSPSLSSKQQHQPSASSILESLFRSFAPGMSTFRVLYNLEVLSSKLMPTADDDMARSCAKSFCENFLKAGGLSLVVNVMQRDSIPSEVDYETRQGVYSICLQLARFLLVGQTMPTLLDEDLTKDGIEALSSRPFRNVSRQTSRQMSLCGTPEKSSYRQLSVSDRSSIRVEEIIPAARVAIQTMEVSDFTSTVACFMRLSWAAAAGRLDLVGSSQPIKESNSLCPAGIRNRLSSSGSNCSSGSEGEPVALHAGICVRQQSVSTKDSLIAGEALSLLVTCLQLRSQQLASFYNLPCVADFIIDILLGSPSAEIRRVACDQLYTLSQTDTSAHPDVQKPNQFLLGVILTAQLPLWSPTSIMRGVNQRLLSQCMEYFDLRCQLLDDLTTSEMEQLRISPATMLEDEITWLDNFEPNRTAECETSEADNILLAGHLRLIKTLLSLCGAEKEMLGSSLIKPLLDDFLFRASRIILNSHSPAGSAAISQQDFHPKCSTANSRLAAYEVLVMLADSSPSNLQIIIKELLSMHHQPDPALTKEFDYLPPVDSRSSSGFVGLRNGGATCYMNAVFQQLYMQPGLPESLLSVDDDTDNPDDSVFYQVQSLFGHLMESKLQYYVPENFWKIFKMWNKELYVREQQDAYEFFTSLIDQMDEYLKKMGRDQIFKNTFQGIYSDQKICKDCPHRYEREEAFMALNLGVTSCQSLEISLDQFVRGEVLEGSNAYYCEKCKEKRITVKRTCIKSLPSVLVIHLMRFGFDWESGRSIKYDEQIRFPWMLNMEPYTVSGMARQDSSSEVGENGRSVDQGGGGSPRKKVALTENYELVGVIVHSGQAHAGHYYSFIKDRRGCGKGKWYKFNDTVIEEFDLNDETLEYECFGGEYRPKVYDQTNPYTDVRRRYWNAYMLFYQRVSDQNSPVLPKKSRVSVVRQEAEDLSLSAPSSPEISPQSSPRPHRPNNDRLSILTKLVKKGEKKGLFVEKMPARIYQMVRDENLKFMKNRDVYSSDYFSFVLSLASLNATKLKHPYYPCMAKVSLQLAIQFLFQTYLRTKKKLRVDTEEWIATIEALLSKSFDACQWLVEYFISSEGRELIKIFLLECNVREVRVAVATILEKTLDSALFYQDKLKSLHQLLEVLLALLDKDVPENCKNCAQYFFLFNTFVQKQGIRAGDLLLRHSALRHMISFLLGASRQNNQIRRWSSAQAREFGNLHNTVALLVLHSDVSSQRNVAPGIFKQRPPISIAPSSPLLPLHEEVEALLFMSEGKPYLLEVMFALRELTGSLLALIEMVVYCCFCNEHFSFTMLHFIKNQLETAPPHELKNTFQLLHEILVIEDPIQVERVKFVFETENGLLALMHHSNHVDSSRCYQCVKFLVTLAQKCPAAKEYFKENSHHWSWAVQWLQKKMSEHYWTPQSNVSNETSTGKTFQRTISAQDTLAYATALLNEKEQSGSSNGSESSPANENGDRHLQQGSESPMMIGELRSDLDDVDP
Method in brief: as §1

[4] = biological target: T2, USP25 (UniProt Q9UHP3)
T2 sequence (whole entry): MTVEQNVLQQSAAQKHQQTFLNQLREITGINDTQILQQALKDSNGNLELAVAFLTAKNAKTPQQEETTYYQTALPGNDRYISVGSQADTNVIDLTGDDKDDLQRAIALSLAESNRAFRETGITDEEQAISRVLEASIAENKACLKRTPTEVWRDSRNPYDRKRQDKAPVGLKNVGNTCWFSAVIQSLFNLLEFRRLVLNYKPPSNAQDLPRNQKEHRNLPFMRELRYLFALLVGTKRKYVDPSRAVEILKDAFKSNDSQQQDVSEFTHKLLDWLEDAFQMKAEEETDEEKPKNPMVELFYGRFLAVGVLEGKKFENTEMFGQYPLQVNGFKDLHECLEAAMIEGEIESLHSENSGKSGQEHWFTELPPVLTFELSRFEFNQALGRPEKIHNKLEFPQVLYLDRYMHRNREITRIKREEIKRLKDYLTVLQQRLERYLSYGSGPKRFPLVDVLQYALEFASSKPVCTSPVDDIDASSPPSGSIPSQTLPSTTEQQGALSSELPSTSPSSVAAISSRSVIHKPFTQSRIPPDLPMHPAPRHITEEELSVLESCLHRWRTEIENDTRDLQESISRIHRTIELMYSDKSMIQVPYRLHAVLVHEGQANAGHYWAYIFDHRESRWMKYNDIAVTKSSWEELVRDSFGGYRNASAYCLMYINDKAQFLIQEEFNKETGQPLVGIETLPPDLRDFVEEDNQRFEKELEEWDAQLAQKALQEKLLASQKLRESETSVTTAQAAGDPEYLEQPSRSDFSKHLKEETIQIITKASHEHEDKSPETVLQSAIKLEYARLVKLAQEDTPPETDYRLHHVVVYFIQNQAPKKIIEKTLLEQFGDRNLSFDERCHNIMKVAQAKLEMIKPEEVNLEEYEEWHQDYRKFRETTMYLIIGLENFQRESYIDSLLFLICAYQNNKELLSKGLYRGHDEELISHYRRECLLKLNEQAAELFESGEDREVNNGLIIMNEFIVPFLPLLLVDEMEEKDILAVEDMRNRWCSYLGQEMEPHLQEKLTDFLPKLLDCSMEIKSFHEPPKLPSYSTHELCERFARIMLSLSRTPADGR
Method in brief: as §1

[5] = biological target: T3, USP28 (UniProt Q96RU2)
T3 sequence (whole entry): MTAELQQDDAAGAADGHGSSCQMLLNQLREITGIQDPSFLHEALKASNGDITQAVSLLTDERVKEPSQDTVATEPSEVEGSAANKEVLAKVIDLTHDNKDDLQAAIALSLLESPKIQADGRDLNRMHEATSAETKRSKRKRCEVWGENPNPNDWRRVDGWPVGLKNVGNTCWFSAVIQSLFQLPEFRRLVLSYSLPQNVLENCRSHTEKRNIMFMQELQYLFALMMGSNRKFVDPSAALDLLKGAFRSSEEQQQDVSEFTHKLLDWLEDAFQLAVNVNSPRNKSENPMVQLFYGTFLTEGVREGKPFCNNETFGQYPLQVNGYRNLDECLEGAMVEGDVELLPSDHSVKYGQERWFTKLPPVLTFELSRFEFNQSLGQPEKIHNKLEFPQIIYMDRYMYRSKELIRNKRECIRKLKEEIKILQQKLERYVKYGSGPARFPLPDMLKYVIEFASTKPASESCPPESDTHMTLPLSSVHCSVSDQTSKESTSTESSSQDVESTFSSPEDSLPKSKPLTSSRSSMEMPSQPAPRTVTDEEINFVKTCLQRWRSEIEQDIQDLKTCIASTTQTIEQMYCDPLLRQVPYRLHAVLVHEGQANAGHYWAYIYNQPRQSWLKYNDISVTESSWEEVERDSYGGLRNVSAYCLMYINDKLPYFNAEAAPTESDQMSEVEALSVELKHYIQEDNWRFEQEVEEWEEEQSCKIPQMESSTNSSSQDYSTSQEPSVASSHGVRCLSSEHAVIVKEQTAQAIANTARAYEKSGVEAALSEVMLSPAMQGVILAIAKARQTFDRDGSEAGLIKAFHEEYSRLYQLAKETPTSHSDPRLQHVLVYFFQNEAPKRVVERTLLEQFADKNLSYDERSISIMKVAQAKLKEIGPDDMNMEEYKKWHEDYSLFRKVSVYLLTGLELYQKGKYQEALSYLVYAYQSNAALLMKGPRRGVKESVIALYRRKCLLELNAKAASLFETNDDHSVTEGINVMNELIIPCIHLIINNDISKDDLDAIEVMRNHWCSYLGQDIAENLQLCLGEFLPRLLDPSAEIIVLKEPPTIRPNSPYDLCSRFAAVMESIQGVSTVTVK
Method in brief: as §1

Measured: log2 ratio of Biotin-Ahx-Ub-VS probe labelling

O=C(CCl)N1CCN(C(=O)Nc2ccccc2)CC1
inactive: [1] 0.0643 | [2] -0.276 | [3] 0.00221 | [4] -0.151 | [5] -0.246
